# Tests used:
# Assay in all cases: pooled miR-30 sensor sort-seq; sequence = guide strand
# Conditions in all cases: shRNA
# FKTN = biological target: FKTN
# FKBPL = biological target: FKBPL
# FIZ1 = biological target: FIZ1
# FKBP10 = biological target: FKBP10
# FNBP1L = biological target: FNBP1L
# FNTB = biological target: FNTB
# FOXK1 = biological target: FOXK1
# Also: reference of the scale not given here.
sequence,measurement,setting,value
TTGCATTGTGAAGTAGAGCCAT,sensor-assay potency score (higher = more potent),FKTN,0.152
TTCCTTCTCGCTAGTCTCCAGC,sensor-assay potency score (higher = more potent),FKBPL,-1.31
TCTCGCACTCGGAGCAGCCGAA,sensor-assay potency score (higher = more potent),FIZ1,-1.41
TAATCTGAATAACTGAATCAAG,sensor-assay potency score (higher = more potent),FKBPL,-1.19
TCAAACAGCAGCACAGCACTGC,sensor-assay potency score (higher = more potent),FKBP10,0.521
TTGAATCAAACTTCTTGCCATC,sensor-assay potency score (higher = more potent),FKBP10,-0.96
TAGATCAGTCCATTCTACTGGG,sensor-assay potency score (higher = more potent),FIZ1,0.523
TTCTCGCACTCGGAGCAGCCGA,sensor-assay potency score (higher = more potent),FIZ1,-1.7
TCGTCGACTGTGATCTTGCCGT,sensor-assay potency score (higher = more potent),FKBP10,-0.799
TAGCTTGAATCAAACTTCTTGC,sensor-assay potency score (higher = more potent),FKBP10,0.0257
TAATCTTCCTTCTCTCTCCAGG,sensor-assay potency score (higher = more potent),FKBP10,-0.239
TGAGCGGAACAGCTTCTCGCAC,sensor-assay potency score (higher = more potent),FIZ1,-1.25
TGAAGCTGTGCTTGAAACCCTT,sensor-assay potency score (higher = more potent),FIZ1,-0.439
TCTATCGCCAGCACCTTCTTGA,sensor-assay potency score (higher = more potent),FKBPL,0.068
TGGTACAGGGTGTCTTCCGAGG,sensor-assay potency score (higher = more potent),FIZ1,-1.47
TTGGCATGAAGGACAGTTCGTT,sensor-assay potency score (higher = more potent),FKBPL,0.00211
TTGATCAGCCAACCAGAGCCGA,sensor-assay potency score (higher = more potent),FKBP10,-0.877
TTTCGGTAGGAGGGTCTCGGGG,sensor-assay potency score (higher = more potent),FKBPL,-1.79
TTGAAGATTAGCACGGCAGAGC,sensor-assay potency score (higher = more potent),FKBP10,-0.871
TTCCTCACCTTGACACATGGAC,sensor-assay potency score (higher = more potent),FKBPL,-0.29
ATGAAGGACAGTTCGTTCTGGA,sensor-assay potency score (higher = more potent),FKBPL,0.322
TTGAAGTCGCGCTCGCAGCGCG,sensor-assay potency score (higher = more potent),FIZ1,-0.792
TGCATTGTCGATACCATCCTAG,sensor-assay potency score (higher = more potent),FKTN,-0.739
ATCTTCTTGACAAAGCTCCCAT,sensor-assay potency score (higher = more potent),FKBPL,-0.554
TTGAGTATGCTCTAGAATTTGG,sensor-assay potency score (higher = more potent),FKBPL,-0.551
TAGACAAGTTCCACTGCTCAGC,sensor-assay potency score (higher = more potent),FKTN,-0.942
TTCTGCTACAACTTCTCGCTGT,sensor-assay potency score (higher = more potent),FNBP1L,0.673
TTGTAAGAACTGAAGACCTCTT,sensor-assay potency score (higher = more potent),FNTB,0.275
TGGATCTTGATGGCCGTGCTGG,sensor-assay potency score (higher = more potent),FOXK1,-0.887
ATGAGGAACTCGAACTCGCGGC,sensor-assay potency score (higher = more potent),FOXK1,-0.982
